Laboratory results from PubChem BioAssay.
The source made the active and inactive calls.

What was measured:
[1] = A549 cell viability effects, profiling panel, calcein-AM fluorescence, 48 h, basal (AID 1162); conditions: higher = more signal
[2] = adipocyte viability effects, profiling panel, cell-based, 3T3-L1 adipocytes, calcein-AM fluorescence, 48 h, basal (AID 1163); conditions: 3T3-L1 adipocytes viability, higher = more signal
[3] = HepG2 cell viability effects, profiling panel, calcein-AM fluorescence, 48 h, basal (AID 1164); conditions: higher = more signal
[4] = MM1S cell viability effects, profiling panel, calcein-AM fluorescence, 48 h, basal (AID 1165); conditions: higher = more signal;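 also: viability of MM1S multiple myeloma cells under basal unstimulated conditions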
[5] = basal RPMI8226 viability, no added stimulus, profiling panel, cell-based, calcein-AM fluorescence, 48 h, PK04 Diversity Set (AID 1166); conditions: RPMI8226 myeloma viability, higher = more signal;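 also: cells grown under basal conditions without added stimulus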
[6] = basal HepG2 mitochondrial membrane potential changes, profiling panel, cell-based, JC-1 fluorescence, 24 h, 100 nL compound (AID 1167); conditions: higher = more signal
[7] = basal 3T3-L1 adipocyte mitochondrial potential changes, profiling panel, cell-based, JC-1 fluorescence, 3T3-L1 adipocytes, 24 h, 100 nL compound (AID 1168); conditions: JC-1 mitochondrial fluorescence, higher = more signal, called active from +8 up or from −8 down
[8] = basal RPMI8226 mitochondrial membrane potential changes, profiling panel, cell-based, JC-1 fluorescence, 24 h, 100 nL compound (AID 1169); conditions: RPMI8226 myeloma, JC-1 mitochondrial potential fluorescence, higher = more signal
[9] = basal MM1S mitochondrial membrane potential changes, profiling panel, cell-based, JC-1 fluorescence, 24 h, 100 nL compound (AID 1170); conditions: higher = more signal
[10] = A549 lung cancer cell viability effects, profiling panel, resazurin fluorescence, 24 h, PK04 Diversity Set (AID 1171); conditions: higher = more signal, called active from +8 up or from −8 down
Also: test concentration not given here.

Structure (SMILES) | z-score [1] | z-score [2] | z-score [3] | z-score [4] | z-score [5] | z-score [6] | z-score [7] | z-score [8] | z-score [9] | z-score [10]
CC(C)(C)N1C(=O)[C@H]2[C@H]3[C@H](O)[C@H](O)CC(=NNC(=O)OCc4ccccc4)[C@H]3CC[C@H]2C1=O | -1.13 | 1.11 | -0.516 | -0.269 | -0.934 | -0.639 | -1.49 (inactive) | -0.411 | -0.823 | 0.321 (inactive)
CO[C@@H]1C=CCC(=O)N[C@@H](C)C(=O)OC[C@@H](NS(=O)(=O)c2ccc(C)cc2)[C@H](C)C=CCC(=O)OC[C@H]1C | -0.533 | 0.37 | 0.495 | -0.0903 | -0.431 | 0.0105 | 0.0826 (inactive) | -0.782 | 0.301 | 0.179 (inactive)
COc1ccc(COC(=O)NN=C2C[C@@H](O)[C@@H](O)[C@@H]3[C@@H]4C(=O)N([C@@H](C)c5ccccc5)C(=O)[C@@H]4CC[C@@H]23)cc1 | -0.173 | 0.0685 | -0.966 | 0.434 | -1.26 | -0.697 | -0.132 (inactive) | -0.189 | -0.369 | 0.0487 (inactive)
COC(=O)[C@H](C)NC(=O)CCC1CC(OC(=O)NCc2cccc3ccccc23)CC2(CCCC(COC(=O)NCc3cccc(C(F)(F)F)c3)O2)O1 (stereo not given in full) | 0.826 | -0.508 | -0.918 | -3.11 | -0.0274 | -0.707 | 0.733 (inactive) | -0.742 | -0.905 | -1.16 (inactive)
CCOC(=O)[C@H](CC(C)C)NC(=O)CCC1CC(OC(=O)NCCc2ccc(F)cc2)CC2(CCCC(COC(=O)NCCOC)O2)O1 (stereo not given in full) | 0.0721 | -1.02 | -0.384 | 0.695 | 0.124 | -1.21 | -0.459 (inactive) | 0.64 | 0.441 | 0.305 (inactive)
O=C1C=C[C@@H](O)[C@@H]2[C@@H]3C(=O)N(Cc4ccc5c(c4)OCO5)C(=O)[C@@H]3CC[C@@H]12 | -0.0516 | 0.493 | 0.0311 | -0.186 | 0.0706 | -0.214 | -0.0146 (inactive) | 0.0398 | 0.652 | -0.701 (inactive)
Cc1ccc2[nH]c3nc(CCCn4ccnc4-c4ccccc4)nnc3c2c1 | 0.0515 | 0.339 | -0.18 | 1.05 | 0.392 | -0.807 | 1.1 (inactive) | 0.738 | -0.867 | 0.384 (inactive)
CC(=O)OC[C@H]1O[C@H](C#CCCc2ccccc2)C=C[C@@H]1OC(C)=O | 0.233 | 0.292 | -0.207 | -3.49 | -2.48 | -0.972 | -0.282 (inactive) | -0.353 | -1.11 | -0.182 (inactive)
O=C1C=C[C@@H](O)[C@@H]2[C@@H]3C(=O)N(c4cccc(Oc5ccccc5)c4)C(=O)[C@@H]3CC[C@@H]12 | -0.496 | 1.38 | 0.0765 | -1.03 | -2.47 | 0.111 | 0.717 (inactive) | -0.618 | -0.72 | -0.869 (inactive)
C#CCCCON=C1C[C@@H](O)[C@@H](O)[C@@H]2[C@@H]3C(=O)N([C@@H](C)c4ccccc4)C(=O)[C@@H]3CC[C@@H]12 | 0.241 | -0.532 | -0.47 | -0.597 | -0.337 | -0.998 | -0.377 (inactive) | 0.462 | -0.968 | -0.378 (inactive)
CCc1cc2c(nc1CC)CCN(CCC(C)=NOCC[C@@H]1C=C[C@H](OC(C)=O)[C@@H](COC(C)=O)O1)C2 | 0.34 | 0.63 | 0.679 | -0.47 | 0.123 | 1.45 | -1.32 (inactive) | 0.578 | -0.13 | 0.29 (inactive)
CC(C)=CCCC(C)=CCON=C1C[C@@H](O)[C@@H](O)[C@@H]2[C@@H]3C(=O)N(Cc4ccc5c(c4)OCO5)C(=O)[C@@H]3CC[C@H]12 | -0.0007 | 0.0614 | -0.579 | -2.32 | -1.31 | -0.214 | -0.412 (inactive) | -0.655 | -0.488 | -0.0045 (inactive)
COCOc1ccc(Br)cc1C(=O)C=Cc1ccc2c(c1)OCO2 | -0.206 | -0.342 | -2.2 | -3.48 | -3.81 | 1.28 | 0.0274 (inactive) | -1.12 | -2.71 | -1.56 (inactive)
CC(CCN1CCCc2nc(C)c(C)cc21)=NO[C@H](C)c1cn([C@H](CO)Cc2ccccc2)nn1 | -0.385 | 0.849 | -0.456 | -0.0916 | -1.88 | 0.0197 | -2.16 (inactive) | 0.136 | 0.859 | -0.254 (inactive)
CCOC(=O)CCN1C(=O)[C@H]2[C@H]3[C@H](O)[C@H](O)CC(=NO[C@@H]4O[C@H](CO)[C@@H](O)[C@H](O)[C@H]4O)[C@H]3CC[C@H]2C1=O | 0.484 | -0.961 | -0.898 | -0.359 | -0.0451 | -1.13 | -0.647 (inactive) | -0.225 | -0.171 | -0.292 (inactive)
CON=C(C)CCN1CCc2nc(-c3ccccc3)c(-c3ccccc3)cc2C1 | -0.119 | 0.728 | 0.0133 | -2.98 | -1.5 | 1.03 | -0.144 (inactive) | -0.0566 | 0.446 | 1.73 (inactive)
CC(=O)OC[C@H]1O[C@H](CC=NO[C@@H](C)c2cc(-c3c(C)cc(C)cc3C)no2)C=C[C@@H]1OC(C)=O | -0.937 | 0.318 | -0.799 | 0.267 | -1.29 | -0.158 | -0.845 (inactive) | 0.774 | -0.322 | -0.0973 (inactive)

Structure (SMILES) | z-score [1] | z-score [2] | z-score [3] | z-score [4] | z-score [5] | z-score [6] | z-score [7] | z-score [8] | z-score [9] | z-score [10]
C#CCCCON=C1[C@H]2CCn3c(=O)n([C@@H](CC)c4ccccc4)c(=O)n3[C@H]2[C@H](O)[C@@H]2O[C@H]12 | 0.0523 | 0.44 | -0.129 | -1.77 | -0.0952 | -0.696 | 0.123 (inactive) | -0.547 | -0.662 | 0.43 (inactive)
C[C@H]1CC[C@@H](C(=O)O)N[C@@H]1c1ccc(C#Cc2ccccc2)cc1 | -2.1 | 0.196 | -2.28 | -3.57 | -3.49 | -3.46 | -0.272 (inactive) | -0.92 | -1.59 | -0.522 (inactive)
C[C@@H]1CC[C@H]2C(=O)N3[C@@H](CC[C@@H](C)[C@@H]3c3ccc(Br)cc3)C(=O)N2[C@H]1c1ccc(Br)cc1 | -0.569 | -0.42 | -0.0355 | -2.69 | -2.57 | 1.65 | -0.76 (inactive) | -0.22 | 1.41 | 0.632 (inactive)
CC(=O)OC[C@H]1O[C@@H](ON=C(C)CCC(=O)OC[C@H]2O[C@H](C#Cc3ccccc3)C=C[C@@H]2Oc2ccc(C)cc2)[C@H](OC(C)=O)[C@@H](OC(C)=O)[C@@H]1OC(C)=O | 0.16 | 0.57 | -0.325 | 0.0628 | -0.062 | 0.632 | -1.55 (inactive) | 0.393 | 0.69 | 0.221 (inactive)
CO[C@H]1COC(=O)[C@H](C)COC(=O)[C@@H](OCc2ccccc2)C=C[C@@H]1C | 0.644 | 0.0582 | 0.392 | 0.493 | -0.584 | 0.919 | 0.308 (inactive) | -0.177 | 1.26 | -0.0266 (inactive)
COC(=O)[C@H](C)NC(=O)CCC1CC(OC(=O)NCc2cccc3ccccc23)CC2(CCCC(COC(=O)NCCC(C)C)O2)O1 (stereo not given in full) | 0.505 | -0.0667 | -1.75 | -3.38 | -3.49 | -0.653 | 0.112 (inactive) | -0.51 | -1.82 | 0.236 (inactive)
C#CCCCON=C1C[C@@H](O)[C@@H](O)[C@@H]2[C@@H]3C(=O)N(C[C@@H]4CCCO4)C(=O)[C@@H]3CC[C@@H]12 | 0.137 | 1.22 | -0.396 | 0.476 | -0.0761 | -0.444 | 0.27 (inactive) | -0.193 | -0.485 | 0.0354 (inactive)
O=C1C[C@@H](O)[C@@H](O)[C@@H]2[C@@H]3C(=O)N(Cc4ccccc4)C(=O)[C@@H]3CC[C@H]12 | -0.801 | 0.241 | 0.175 | -0.0999 | 0.549 | -0.511 | -0.919 (inactive) | 0.0436 | -0.281 | -0.673 (inactive)
CC(C)=CCCC(C)=CCON=C1[C@H]2CCn3c(=O)n(-c4ccccc4)c(=O)n3[C@H]2[C@H](O)[C@@H]2O[C@H]12 | -0.603 | -0.141 | -0.838 | -2.89 | -1.47 | -1.07 | -0.462 (inactive) | -0.247 | -1.81 | -1.33 (inactive)
CC(C)(C)N1C(=O)[C@H]2[C@@H]3C(=CC[C@H]2C1=O)C(=O)[C@H]1O[C@H]1[C@H]3O | -2.32 | -3.02 | -4.31 | -3.19 | -3.9 | 2.38 | 2.29 (inactive) | -0.787 | -2.59 | -3.43 (inactive)
C=CC[C@@H]1C=C[C@H](ON=C[C@@H](NS(=O)(=O)c2ccc(C)cc2)[C@H](C)C=CCC(=O)OC)[C@@H](CO)O1 | 0.309 | 0.359 | 0.405 | 0.465 | -0.915 | -0.836 | -0.959 (inactive) | 0.117 | -0.979 | -1.03 (inactive)
CC(=O)OC[C@H]1O[C@H](CC=NOCC[C@@H]2C=C[C@H](OC(C)=O)[C@@H](COC(C)=O)O2)C=C[C@@H]1OC(C)=O | -0.542 | -0.282 | -0.441 | 0.0077 | -0.786 | -0.314 | -0.267 (inactive) | 0.503 | 0.394 | 0.125 (inactive)
CCN1C(=O)[C@H]2[C@H]3[C@H](O)[C@H](O)CC(=NOCC[C@@H]4C=C[C@H](OC(C)=O)[C@@H](COC(C)=O)O4)[C@@H]3CC[C@H]2C1=O | 1.03 | -0.286 | -0.296 | 0.0566 | -0.727 | -0.301 | -0.132 (inactive) | 0.572 | -0.306 | -0.774 (inactive)
CC(=O)OC[C@H]1O[C@@H](ON=C(C)C)[C@H](OC(C)=O)[C@@H](OC(C)=O)[C@@H]1OC(C)=O | -0.132 | 0.0138 | -0.179 | -0.0646 | -0.43 | -0.0132 | -0.763 (inactive) | 0.93 | 0.35 | -0.0264 (inactive)
CON=C(C)CCC(=O)OC[C@H]1O[C@H](C#Cc2ccccc2)C=C[C@@H]1Oc1ccc(C)cc1 | -0.631 | 0.0995 | -3.1 | -2.99 | -3.96 | -0.712 | -0.73 (inactive) | -0.5 | -0.373 | 0.216 (inactive)
CCOC(=O)NN=C1C[C@@H](O)[C@@H](O)[C@@H]2[C@@H]3C(=O)N(c4ccc(F)cc4F)C(=O)[C@@H]3CC[C@H]12 | -0.999 | 1.01 | -0.925 | 0.593 | -0.895 | 1.11 | -0.734 (inactive) | 0.14 | -0.354 | 0.745 (inactive)
